PubChem BioAssay (Tox21)
Several values for one entry are separate records, joined by “and”; a condition that tells them apart may be missing. Equal values may be shown once. Results filed as inconclusive are left out. A number with no mark means an inactive call. Activity calls are given as the source filed them. Calls follow the shape of the dose curve; as a rule, active = well fitted cell-killing curve with a large enough effect in the repeat runs; inconclusive = weak or mixed curves, or effect the other way; inactive = flat fitted curve, though single readings scatter.

Assay: qHTS assay to identify small molecule antagonists of the retinoid acid receptor (RAR) signaling pathway - cell viability counter screen (AID 1159551); also: nearly all actives have a fitted effect of over 35% in size
Conditions: C3RL4 cells viability, ATP luminescence (CellTiter-Glo), 6 h; series mostly up to 92.4 µM; activity change, negative = cytotoxicity: at the top concentration
Method in brief: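 Luminescent ATP quantitation (CellTiter-Glo) gave cell viability in C3RL4 cells exposed to test chemicals for 6 h at 37 C alongside 1 uM final retinol.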
% is scaled to controls: 0 for no effect and ±100 for the full control effect; potency is read from the fitted curve at half-maximal effect.

| Compound | activity change, negative = cytotoxicity | Potency |
| --- | --- | --- |
| CC(=O)CC(=O)Nc1ccc2[nH]c(=O)[nH]c2c1 | 1.62% |  |
| CC(C)CCCCCCc1ccc(O)cc1 |  | 78.3 µM (active) |
| COc1ccc(COC(C)=O)cc1 |  | inactive |
| CCc1ccc(C(c2ccc(CC)cc2)C(Cl)Cl)cc1 |  | inactive |
| Cc1cccc2n[nH]nc12 |  | inactive |
| C=CC(=O)OCCCCCCCC | 1.29% |  |
| CCCCN(CCO)CCCC | -0.0432% |  |
| CCCCC/C=C/CC1CC(=O)OC1=O (configuration not stated) | -1.16% |  |
| Nc1nc2ccccc2[nH]1 |  | inactive |
| O=C1Nc2ccccc2C1(c1ccc(O)cc1)c1ccc(O)cc1 |  | inactive |
| CC(=O)Nc1ccc(C(=O)CCl)cc1 | 5.18% |  |
| CCC[C@H](N[C@@H](C)C(=O)N1[C@H](C(=O)O)C[C@@H]2CCCC[C@@H]21)C(=O)OCC |  | inactive |
| CC1=CC(=O)c2ccccc2C1=O |  | 27.3 µM (active) |
| O=C(OCc1ccccc1)c1ccc(O)cc1 |  | inactive |
| C=CS(=O)(=O)O | -0.432% |  |
| CCCCCCCCCCCCCCCCCl | 4.57% [at 19 µM] |  |
| O=Cc1ccc(Cl)cc1 | 2.81% |  |
| CCC(CO)(CO)COCC(CC)(CO)CO | 0.306% |  |
| CCCC(=O)c1ccccc1 | 1.68% |  |

| Compound | activity change, negative = cytotoxicity | Potency |
| --- | --- | --- |
| c1ccc2cc3c(ccc4ccccc43)cc2c1 |  | inactive |
| CCOc1ccc2c(c1)C(C)=CC(C)(C)N2 |  | inactive |
| Cc1cccc(O)c1C |  | inactive |
| C#CC(C)(CC)OC(=O)c1ccccc1C(=O)O (configuration not stated) | 1.37% [at 42.5 µM] |  |
| CC1=C(C=O)C(C)(C)CC=C1 | 2.74% |  |
| CO[Si](OC)(OC)c1ccccc1 | -0.245% |  |
| CC(C)(C)NCC(O)COc1ccccc1OCC1CCCO1 (configuration not stated) | 0.34% [at 42.5 µM] |  |
| Cc1ccc(S(=O)(=O)Oc2ccc(N=Nc3ccc(-c4ccc(N=Nc5c(O)ccc6cc(S(=O)(=O)O)cc(S(=O)(=O)O)c56)c(C)c4)cc3C)cc2)cc1 |  | 24.4 µM (active) and 20 µM (active) |
| CCN(CC)C(=O)Nc1ccc(OCC(O)CNC(C)(C)C)c(C(C)=O)c1 (configuration not stated) | -0.342% [at 42.5 µM] |  |
| OCC(CO)N[C@H]1C[C@](O)(CO)[C@@H](O)[C@H](O)[C@H]1O | 3.83% [at 42.5 µM] |  |
| CCC(C)(Oc1ccc(C2(c3ccc(OC(C)(CC)C(=O)O)cc3)CCCCC2)cc1)C(=O)O (configuration not stated) | 3.52% [at 42.5 µM] |  |
| CC(C)(C)c1ccccc1 | 3.16% |  |
| O=C(O)c1cccc(C(=O)O)c1 |  | inactive |
| C/C=C/c1ccc(OCC)c(O)c1 |  | inactive |
| O=C(O)Cn1cnnn1 | 5.67% [at 42.5 µM] |  |
| CCc1cc(C(C)(C)C)c(O)c(C(C)(C)C)c1 |  | inactive |
| O=C(O)c1cn(-c2ccc(F)cc2)c2cc(N3CCNCC3)c(F)cc2c1=O |  | inactive |
| O=C(O)CCc1ccccc1 | 2.11% |  |
